Experimental data published in PubChem BioAssay (NCATS).
Results filed as inconclusive are left out. The source made the active and inactive calls. Calls come from the whole dose curve; as a rule, active = well fitted cell-killing curve with a large enough effect; inconclusive = small, poorly fitted or top-dose-only effect; inactive = flat fitted curve, though single readings scatter.

Legend:
[1] = Cell Viability - LYMP2-012 (AID 982);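 note: cellular ATP by luciferase luminescence where a drop means cytotoxicity; cells exposed to compound for one day before reading; nearly all actives have a fitted effect of over 55% in size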
[2] = Cell Viability - LYMP2-014 (AID 983); note: series mostly up to about 92 µM; nearly all actives have a fitted effect of over 50% in size
Procedure, shortened: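 Luminescent ATP signal (CellTiter-Glo, 30 min at room temperature) serves as the viability read-out after 24 hr compound exposure at 37 C. Cells were seeded at 2500 per well and settled 5 hr beforehand.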

[3] = Cell Viability - LYMP2-016 (AID 984);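 note: cells exposed to compound for 24 hours at 37 °C; nearly all actives have a fitted effect of over 55% in size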
Procedure, shortened: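 Human lymphoblastoid LYMP2-016 cells, 2500 per well, treated with compounds for 24 h at 37 C. Viability read as intracellular ATP by CellTiter-Glo luminescence after 30 min at room temperature; AC50 from Hill fits of concentration-response.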

[4] = Cell Viability - LYMP2-018 (AID 985); note: nearly all actives have a fitted effect of over 50% in size
Procedure, shortened: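 Luminescent ATP signal (CellTiter-Glo, read after 30 min at room temperature) reports viable cells after 24 hr compound treatment at 37 C. Concentration-response data were fitted to the standard Hill equation for AC50.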

[5] = Cell Viability - LYMP2-020 (AID 986); note: series mostly up to about 92 µM; nearly all actives have a fitted effect of over 55% in size
Procedure, shortened: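 Luminescent ATP signal (CellTiter-Glo, 30 min at room temperature) is the read-out after 24 h compound treatment of lymphoblastoid cells at 37 C. AC50 values come from Hill-equation fits across concentrations.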

[6] = Cell Viability - LYMP2-022 (AID 987); note: nearly all actives have a fitted effect of over 55% in size
Procedure, shortened: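 qHTS: human lymphoblastoid cells 2500/well; 5 hr 37 C; cpd added; 24 hr 37 C; CellTiter-Glo, 30 min RT; luminescence. AC50 via Hill fit; tetraoctylammonium bromide positive ctrl.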

[7] = Cell Viability - LYMP2-024 (AID 988); note: nearly all actives have a fitted effect of over 60% in size
Procedure, shortened: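 Steps: seed 2500 cells/well, 5 hr 37 C; add compound, 24 hr 37 C; add CellTiter-Glo, 30 min room temperature; read luminescence. AC50 derived by Hill modelling of concentration-dependent ATP loss.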

[8] = Cell Viability - LYMP2-026 (AID 989); note: nearly all actives have a fitted effect of over 50% in size
Excerpt: NIH Chemical Genomics Center [NCGC]
NIH Molecular Libraries Screening Centers Network [MLSCN]
National Institutes of Environmental Health Sciences [NIEHS]
National Toxicology Program [NTP]
We have developed a 1536-well cell-based assay for quantitative high throughput screening (qHTS) against a number of cell lines to determine in vitro cytotoxicity of small molecules. This particular assay uses a human lymphoblastoid cell line (LYMP2-026) purchased from Coriell Institute for Medical Research.
NCGC Assay Protocol Summary:
The CellTiter-Glo luminescent cell viability assay (Promega) is a homogeneous method to measure the number of viable cells in culture. The end point readout of this assay is based on quantitation of intracellular ATP, an indicator of metabolic activity, using the luciferase reaction. […]
Using the CellTiter-Glo luminescent cell viability assay, the amount of cellular ATP was measured in the lymphoblastoid cell line with complete culture medium following compound treatment for 24 hours. […] Library compounds were measured for their ability to cause acute toxicity in the cell line, as reflected by a decrease in intracellular ATP levels, in a concentration-dependent manner. […] AC50 values were determined from concentration-response data modeled with the standard Hill equation. […]
8. Detection; Luminescence; Viewlux plate reader […]

[9] = Cell Viability - LYMP1-002 - Assay at 24 hr (AID 993)
Procedure, shortened: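 Cells plated 2500/well, 5 hr 37 C; compounds added, 24 hr 37 C; CellTiter-Glo added, 30 min RT; luminescence read. Tetraoctylammonium bromide positive control. Hill-equation AC50.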

Measured: outcome

NC(=O)c1ccccc1
inactive: all assays above

CC(=O)C(C)=O
inactive: all assays above
